# Reference: PubChem BioAssay AID1347426 (Functional Genomics Laboratory (NCATS/FGL), 2020)
# The campaign covered roughly 31,000 sequences. About 1,400 (4.5%) were called active. This excerpt belongs to a sample that is enriched for actives. Values without a mark were called inactive.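 Rule for the calls: active = median seed-adjusted z-score above 1 or below -1; inactive = the rest.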
# Experiment: Novel Modifiers of Survival Motor Neuron (SMN) Protein: Gene Identification via Genome-wide siRNA Screen;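 note: luminescence tracks full-length SMN protein made from the SMN2 reporter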
# Conditions: HEK293T SMN2-luciferase reporter, siRNA knockdown, 72 h; actives lie on both sides
# From the text: Spinal muscular atrophy (SMA) is the most common neuromuscular autosomal recessive disorder and one of the leading genetic causes of infant death. SMA results from mutations inducing loss of function or deletion in the survival of motor neuron-1 gene (SMN1), leading to deficiency of the survival motor neuron (SMN) protein. Although a second nearly identical gene, SMN2, is retained in humans, its expression primarily produces an aberrantly spliced isoform that is largely unstable and quickly degraded. We performed a genome-wide RNAi screen using a cell-based reporter assay to identify genes and pathways that modulate SMN protein stability. The screen identified over 200 genes that led to the greatest increase or decrease in luciferase expression.
# Using HEK293T cells stably expressing a luciferase reporter that combines the promoter and splicing based cassettes in tandem with the major portion of the native SMN2 cDNA with luciferase, we performed a genome-wide RNAi screen to identify modulators of SMN protein levels. Luciferase is expressed when full-length SMN protein is generated with luminescence signal proportional to SMN protein levels. Our luciferase-based reporter assay was used to screen Ambion Silencer Select Human Druggable Genome siRNA library (10418 genes, 3 unique siRNAs per gene) using lipid-based reverse transfection.
# Briefly, 1 pmol of each siRNA was spotted to a well of a 384-well plate (Corning, Corning, NY) and 20 microL of serum-free DMEM containing […] of Lipofectamine RNAiMax (Life Technologies, Carlsbad, CA) was then added to each well. Transfected cells were maintained at 37 degrees C in 5% CO2 for 72 hours, 20 microL of ONE-Glo Reagent (Promega) was added to wells for luciferase quantification. Raw luminescence reads were normalized to Ambion(R) Silencer(R) Negative Control #2 siRNA, then log10 transformed. A robust statistical measure of median absolute deviation (MAD) to standardize siRNA activities from each screen. Common Seed Analysis was used to help prioritize clean hits as opposed to those appearing to arise from seed based off-target effects. Candidate modulators were defined as the genes having a MAD score greater than 1.0 or less than -1.0.
row,Sequence,median seed-adjusted z-score
1,GCACUGUCUACAUCCCUGATT against RHCG,0.375
2,GCUCGGCAUCUGUUGGUUATT against SIRT3,-0.341
3,GCACCAAAGUAUACAACGATT against PRKAR2B,-0.777
4,CGAGGACACCCUUAGCAGUTT against ADRA1B,-0.472
5,GCAACGUGAUCAAAGGUAUTT against GNA13,0
6,CCAUUGAAGUGGUUAAGAATT against CCNE2,0.801
7,CGAGAGCUCCAGAUCAUGATT against GSK3B,-0.952
8,GGAGAGUGCUACAAGGUGATT against COL6A2,0.0119
9,GUCCGUUAACUAUCUGUUATT against GNAI3,0.0656
10,CGGCUGAUGUUCUCGAAUUTT against BRD3,0.633
11,CCAACUCGGCAAAACCGUUTT against NDUFS3,-0.54
12,CCUGGAAAGUACUCUAGAATT against PGS1,1.36 (active)
13,CGAGUGUUCCCGGACAACATT against PODNL1,-0.448
14,GAAUAGACCUGAAGACAAATT against CFLAR,-0.413
15,ACAUCGCCCUCAAACGGGATT against ACTL7A,1.1 (active)
16,ACUUCAACGUGACCACAGATT against PNPLA6,0.309
17,GGUCUACGUGAACAACUCUTT against KCNMB4,0
18,GGCUUUUUGCUACAGAUGATT against OSGEP,0.0178
19,GGAAGAUUCAGUUAACAUUTT against NUDT3,0.674
20,GCUCUACGCAAGGAGAUCATT against BATF,-0.0501
21,GCUUAUAUGGUGUACAUUUTT against ELOVL6,0.742
22,AGAGCAACAUCAACAUUAUTT against TKTL1,-0.495
23,CCCUGACUCUUGGAUAUGATT against MEOX1,0.0171
24,GAUUCAGUGUGGGAGAGUUTT against MCAT,0
25,GCAAGGAUAUGUACCAGAUTT against AGXT,0.017
26,GAACUGACAUGGGAAGAUUTT against DUOX1,-1.09 (active)
27,GGCUCAAUGUGGACUACAATT against HS3ST1,1.21 (active)

row,Sequence,median seed-adjusted z-score
1,CCAUCAUGAUGCUAGCUAUTT against AP3B2,-2.45 (active)
2,CAGAUGUCAUGAAUCAAGATT against RPUSD2,-0.215
3,CAACCUUUCACUGCAAUGATT against NAT8,-0.228
4,CUUGCACUCCUGUCCAUAATT against AP3B1,0.31
5,GGACCACGAUGAUCAUUGATT against CRMP1,-0.354
6,GAAGAAAUGUUGUUCGAAUTT against KAL1,0.0824
7,GCCCUGGGUGGAUACUUGATT against PIM3,-1.01 (active)
8,CUAUGAUUAUAGCCGGGUATT against PTPN22,-0.0843
9,CCAUAUGAGUCCUAUGAGATT against SMURF1,-1.4 (active)
10,GCAUUGUGAUCGAGGACAATT against HCN2,0
11,GGAAAGUCCUGUUUGAUCATT against RHBDL3,0.56
12,GGCGAAGAGGGAUCAAGUATT against ZNF24,0.388
13,GCUUCCAACUGCUUAUAUATT against TP53RK,0
14,CCUCUAACAUUGGUUCCAATT against XPNPEP1,-1.5 (active)
15,UCACUGUCCCAGACACCAATT against EPO,0.148
16,GCAAGCGAGUCAACACCAATT against DRD2,-0.0273
17,GCACCUAUAUUUACUACUUTT against TTC3,-1.17 (active)
18,GCACGAUUACUACUACCGATT against PNPLA1,0.00692
19,GUACCCAAGUAACAACUGUTT against CXCL11,-0.135
20,GUAACACCGUUGAAGCUAATT against E2F8,0.209
21,GCACCGUGGUGUCAACCAUTT against KCNK12,1.04 (active)
22,CGGGUACUGCUACACCUUUTT against SLC22A8,0.175
23,GGUGAAGGUAGAUCAAAGATT against EIF2AK2,0.419
24,AAGAGAUUUUUGUAACUGATT against BCL2L14,-0.859
25,GUAGCUCAUUUGUAAGGAATT against ZNF578,-0.808
26,GAGGGACCAUAGUAGAUCATT against CPSF6,-2.38 (active)
27,GCGAAAACAUGGAUGUUCUTT against HERC2,0.98
